Data reported in PubChem BioAssay (NCATS).
Results filed as inconclusive are left out. Calls of active or inactive are those of the source. Unless noted, calls follow the shape of the dose curve; as a rule, active = well fitted curve in the direction sought with a large enough effect; inconclusive = small, poorly fitted or top-dose-only effect, or another doubt; inactive = no such curve, though single readings can be large; an effect the other way counts as inactive or inconclusive. Numbered stars: 1 amine (or outer) side, 2 acyl side, 3 side chain; on linkers, the order of the positions; unused ones are H or OH. Bridge positions count the residues as written; N and C are the ends. Square brackets hold non-standard residues; d marks the D form. Peptide text beside a SMILES is read from it. I, II: the chains in the order shown. Actinocin(9to1) = Cc1c2oc3c(C)ccc(C(=O)[*:1])c3nc-2c(C(=O)[*:2])c(N)c1=O; NMeV = CN[C@H](C(=O)O)C(C)C; Sar = CNCC(=O)O

Key:
[1] = target: Protein phosphatase 1D (Homo sapiens) (UniProt O15297); test: RapidFire Mass Spectrometry qHTS Assay for Modulators of WT P53-Induced Phosphatase 1 (WIP1) (AID 1347424);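 also: amount of dephosphorylated VEPPL-S-QETFS peptide product formed by WIP1; series mostly up to about 63 µM; plate controls were DMSO wells for no effect and GSK830371 inhibitor control at 10 µM for full effect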
Procedure, shortened: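 WIP1 (10 nM final) was preincubated 1 h at room temperature with compounds in Tris-HCl pH 7.5, 30 mM MgCl2, TCEP, EGTA, BSA; 2 uM VEPPL-pS-QETFS phosphopeptide was added for 5 min, quenched with formic acid, and dephosphorylated product quantified by RapidFire MS.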

[2] = target: Protein phosphatase 1D (Homo sapiens) (UniProt O15297); test: Rhodamine-PBP qHTS Assay for Modulators of WT P53-Induced Phosphatase 1 (WIP1) (AID 1347425); also: % of control where 0% means no effect
Procedure, shortened: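 5 nM WIP1 + 10 uM Rh-PBP, 50 mM Tris pH 7.5, 30 mM MgCl2, 1 mM TCEP, 0.1 mM EGTA, BSA; cpds pinned, 1 hr RT; + 10 uM phosphopeptide; fluorescence 1-min reads x 11 min; delta = f1 - f0.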

[3] = Primary qHTS for inhibitors of La Crosse Virus (LACV) - induced cell death in SH-SY5Y cells (AID 1508616);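 also: top concentration of the series differs between compounds; 0% = infected DMSO wells and 100% = uninfected DMSO wells; higher means more rescue of cells from virus-induced death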
Procedure, shortened: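 Readout was luminescence from ATPLite 1step added after a 6-day LACV infection (0.01 MOI) of SH-SY5Y cells that had received pin-transferred compound 24 hr after seeding.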

[4] = target: Calcium and integrin-binding protein 1 (Homo sapiens) (UniProt Q99828); test: Primary qHTS for Identification of Calcium Integrin Binding Protein 1 (CIB1) Competitor (AID 1508620);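 also: GST tagged CIB1 binding a fluorescein labelled alphaIIb integrin peptide tracer; top concentration of the series differs between compounds; % is scaled to controls: 0 for no effect and ±100 for the full control effect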
Procedure, shortened: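 Fluorescence polarization competition: CIB1-GST (1 uM final) preincubated with compound 15 min at room temperature, then FITC-labeled alphaIIb peptide (100 nM final) added for another 15 min. Polarization read at Ex 480/Em 540.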

[5] = Primary qHTS for small molecule stabilizers of the endoplasmic reticulum resident proteome: Secreted ER Calcium Modulated Protein (SERCaMP) assay (AID 1508630); also: % is scaled to controls: 0 for no effect and ±100 for the full control effect
Procedure, shortened: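 GLuc-SERCaMP-expressing SH-SY5Y cells, pretreated 16 h with compound, are challenged with thapsigargin to empty ER calcium stores; after 4 h, coelenterazine is added directly to the medium and luminescence is imaged.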

[6] = A High-Content qHTS Against Drug Library for the Identification of Small Molecules that Inhibit DYT1 Early Onset Primary Dystonia-Associated Cell Pathology (AID 1645839; calls by dose curve; also: series mostly up to about 46 µM)
Procedure, shortened: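 Readout: %pathology, the punctate EGFP-TorsinA distribution from imaging, as the primary channel and cell count as the toxicity counterscreen. HEK293 Flp-In cells expressing delE TorsinA were induced with tetracycline and treated with compound for 48 h.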

[7] = Cell Viability qHTS for small molecule stabilizers of the endoplasmic reticulum resident proteome (AID 1508629); conditions: cell viability counter-screen, 100 nM thapsigargin for final 4 h;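 also: human SH-SY5Y neuroblastoma cells carrying the GLuc-SERCaMP reporter; compound exposure about 46 h in total before the viability read; % is scaled to controls: 0 for no effect and ±100 for the full control effect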

Protein phosphatase 1D (Homo sapiens), sequence (O15297 whole entry, looked up): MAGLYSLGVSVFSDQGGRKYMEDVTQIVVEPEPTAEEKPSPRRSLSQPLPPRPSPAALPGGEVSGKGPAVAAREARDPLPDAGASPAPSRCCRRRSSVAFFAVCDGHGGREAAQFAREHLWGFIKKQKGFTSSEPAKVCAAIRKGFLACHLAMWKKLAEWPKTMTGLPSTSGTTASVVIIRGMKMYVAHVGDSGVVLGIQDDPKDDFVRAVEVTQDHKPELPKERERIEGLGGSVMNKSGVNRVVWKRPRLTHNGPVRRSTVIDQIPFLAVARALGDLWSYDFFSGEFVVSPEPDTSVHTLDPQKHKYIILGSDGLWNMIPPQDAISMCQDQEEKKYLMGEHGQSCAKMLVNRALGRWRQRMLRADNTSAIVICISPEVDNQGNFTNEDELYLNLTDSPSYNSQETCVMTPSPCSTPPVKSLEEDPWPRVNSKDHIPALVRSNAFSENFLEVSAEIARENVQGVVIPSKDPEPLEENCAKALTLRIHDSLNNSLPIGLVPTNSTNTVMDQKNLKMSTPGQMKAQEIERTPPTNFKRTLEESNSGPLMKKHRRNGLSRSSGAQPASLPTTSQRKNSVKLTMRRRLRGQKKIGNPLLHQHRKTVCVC
Calcium and integrin-binding protein 1 (Homo sapiens), sequence (Q99828 whole entry, looked up): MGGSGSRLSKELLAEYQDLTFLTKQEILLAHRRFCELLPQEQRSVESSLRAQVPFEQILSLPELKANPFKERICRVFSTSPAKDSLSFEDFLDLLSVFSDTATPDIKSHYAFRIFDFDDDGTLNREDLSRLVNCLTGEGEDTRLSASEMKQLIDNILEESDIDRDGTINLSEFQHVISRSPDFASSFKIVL

O=S1(=O)c2cccc3cccc(c23)N1CCCN1CCN(c2ccc(F)cc2)CC1
inactive: Potency [1] | outcome [2] | Potency [3] | Potency [4] | Potency [5]

CCCSS/C(CCO)=C(\C)N(C=O)Cc1cnc(C)nc1N
inactive: Potency [1] | outcome [2] | Potency [3] | Potency [4] | Potency [5] | Potency [6]

CCCCc1nc(Cl)c(CO)n1Cc1ccc(-c2ccccc2-c2nn[nH]n2)cc1
inactive: Potency [1] | outcome [2] | Potency [3] | Potency [4] | Potency [5] | Potency [6]

CCCCOc1ccc(OCCCN2CCOCC2)cc1
inactive: Potency [1] | outcome [2] | Potency [3] | Potency [4] | Potency [5]

OC[C@@H](O)[C@@H](O[C@@H]1O[C@H](CO)[C@H](O)[C@H](O)[C@H]1O)[C@H](O)[C@@H](O)CO
inactive: Potency [1] | outcome [2] | Potency [3] | Potency [4] | Potency [5] | Potency [6]

CN1CCN(CCCN2c3ccccc3Sc3ccc(S(=O)(=O)N(C)C)cc32)CC1
inactive: Potency [1] | outcome [2] | Potency [3] | Potency [4] | max response [7] -9.17%

C[C@H]1C[C@H]2[C@@H]3CCC4=CC(=O)C=C[C@]4(C)[C@@]3(Cl)[C@@H](O)C[C@]2(C)[C@@]1(O)C(=O)CO
inactive: Potency [1] | outcome [2] | Potency [3] | Potency [4] | Potency [5]

CO/N=C1\CN(c2nc3c(cc2F)c(=O)c(C(=O)O)cn3C2CC2)CC1CN (configuration not stated)
inactive: Potency [1] | outcome [2] | Potency [3] | Potency [4] | Potency [5] | Potency [6]

CC1(C)O[C@@H]2[C@@H](CO[C@@]3(COS(N)(=O)=O)OC(C)(C)O[C@@H]23)O1
inactive: Potency [1] | outcome [2] | Potency [3] | Potency [4] | Potency [5] | Potency [6]

Cc1c2oc3c(C)ccc(C(=O)N[C@@H]4C(=O)N[C@H](C(C)C)C(=O)N5CCC[C@H]5C(=O)N(C)CC(=O)N(C)[C@@H](C(C)C)C(=O)O[C@@H]4C)c3nc-2c(C(=O)N[C@@H]2C(=O)N[C@H](C(C)C)C(=O)N3CCC[C@H]3C(=O)N(C)CC(=O)N(C)[C@@H](C(C)C)C(=O)O[C@@H]2C)c(N)c1=O (I: T[dV]P[Sar][NMeV] / II: T[dV]P[Sar][NMeV]; ester I:1-I:C, II:1-II:C; linker I:N-II:N via Actinocin(9to1))
inactive: Potency [1] | outcome [2] | Potency [3] | Potency [4] | Potency [5] | Potency [6]

Cc1cc2c(cc1CC(=O)c1sccc1S(=O)(=O)Nc1onc(C)c1Cl)OCO2
inactive: Potency [1] | outcome [2] | Potency [3] | Potency [4] | Potency [5] | Potency [6]

COc1cc(C(=S)N2CCOCC2)cc(OC)c1OC
inactive: Potency [1] | outcome [2] | Potency [3] | Potency [4] | Potency [5] | Potency [6]

Cc1c(F)c(N2CCNC(C)C2)cc2c1c(=O)c(C(=O)O)cn2C1CC1 (configuration not stated)
inactive: Potency [1] | outcome [2] | Potency [3] | Potency [4] | Potency [5] | Potency [6]

O=C1c2ccccc2C(=O)C1c1ccccc1
inactive: Potency [1] | outcome [2] | Potency [3] | Potency [4] | Potency [5] | Potency [6]

COC(=O)[C@@H]1CC2=CC(=O)CC[C@]2(C)[C@@]23O[C@@H]2C[C@@]2(C)[C@@H](CC[C@@]24CCC(=O)O4)[C@H]13
inactive: Potency [1] | outcome [2] | Potency [3] | Potency [4] | Potency [5] | Potency [6]

Cc1cccc(C)c1NC(=O)CN1CCN(CCCC(c2ccc(F)cc2)c2ccc(F)cc2)CC1
inactive: Potency [1] | outcome [2] | Potency [3] | Potency [4] | Potency [5] | Potency [6]

Cc1c(N(C)CS(=O)(=O)O)c(=O)n(-c2ccccc2)n1C
inactive: Potency [1] | outcome [2] | Potency [3] | Potency [4] | Potency [5] | Potency [6]

CC(=O)Oc1ccc2c(c1)CC[C@@H]1[C@@H]2CC[C@]2(C)[C@@H](O)CC[C@@H]12
inactive: Potency [1] | outcome [2] | Potency [3] | Potency [4] | Potency [5] | Potency [6]

CCn1cc(C(=O)O)c(=O)c2cnc(N3CCCC3)nc21
inactive: activity change, negative = inhibition [1] -0.783% [at 12.6 µM] | activity change, negative = inhibition [2] -2.4% [at 11.5 µM] | activity change [3] -0.143% [at 0.858 µM] | Potency [4] | activity change, negative = inhibition [5] -14.1% [at 7.35 µM] | % pathology change, negative = correction [6] 0.401% [at 9.22 µM]

CN(C/C=C/c1ccccc1)Cc1cccc2ccccc12
inactive: Potency [1] | outcome [2] | Potency [3] | Potency [4] | Potency [5] | Potency [6]

COc1cc(-c2ccc(=O)[nH]n2)ccc1OC(F)F
inactive: Potency [1] | outcome [2] | Potency [3] | Potency [4] | Potency [5] | Potency [6]

Nc1ccc(C(=O)O)cc1
inactive: Potency [1] | outcome [2] | Potency [3] | Potency [4] | Potency [5] | Potency [6]

CC(Cc1cccc(C(F)(F)F)c1)NCCOC(=O)c1ccccc1 (configuration not stated)
inactive: Potency [1] | outcome [2] | Potency [3] | Potency [4] | Potency [5] | Potency [6]

CC(O)(P(=O)(O)O)P(=O)(O)O
inactive: Potency [1] | outcome [2] | Potency [3] | Potency [4] | Potency [5] | Potency [6]

COC(=O)CCc1ccc(OCC(O)CNC(C)C)cc1 (configuration not stated)
inactive: Potency [1] | outcome [2] | Potency [3] | Potency [4] | Potency [5] | Potency [6]

CC(=O)CC(c1ccc([N+](=O)[O-])cc1)c1c(O)c2ccccc2oc1=O (configuration not stated)
inactive: Potency [1] | outcome [2] | Potency [3] | Potency [4] | Potency [5] | Potency [6]
